Screens deposited in PubChem BioAssay by several laboratories.
HCT116 PTEN-null: growth suppression of PTEN-null HCT116, primary screen, cell-based, CellTiter-Glo; HCT116 PTEN-null viability, 60 h; hits give low values; viability, % at 10 µM; hit rate 1.2% among 140,000; AID 827, 2007;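 active = viability at or below a set limit, 4 SD under the median of all tested compounds, cut at about 3.7% in these data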;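 also: PTEN knockout HCT116 line with beta catenin targeted HCT116 as companion control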
HCT116 bCat-KO: primary screen for growth suppressors in beta-catenin knockout HCT116 cells (colon tumor, human); HCT116 beta-catenin knockout viability, CellTiter-Glo, 60 h; hits give low values; viability, % at 10 µM; hit rate 1.5% among 140,000; AID 818, 2007;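 active = viability at or under a set limit, the compound median less 4 SD, cut at about 6% in these data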
Insulin prom inh: inhibitors of insulin promoter-driven GFP, primary screen, imaging, TRM-6 cells (human fetal islet line), eGFP reporter, cell count. reporter expression induced with tamoxifen. hit rate 0.9% among 130,000. inhibition, % at 2 µM. AID 1273, 2008;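 active = inhibition above the mean plus 3 SD, with well images judged a real hit on visual review, cut at about 60% in these data, passing the limit was not always enough; inconclusive = inhibition over the cutoff but images rejected on review; inactive = inhibition not above the cutoff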
Ins promoter up: insulin promoter activators in MIN6 cells, imaging, high-content screening, mouse beta cells; AID 1625, 2009; hit rate 0.3% among 190,000; z-score at 5 µM; MIN6 insulin promoter-GFP reporter; hits give high values;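 active = z-score above 3 at 5 µM with at least 500 cells counted in the well; inconclusive = wells under 500 cells, flagged as cytotoxic or low count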
Lmaj promast: Leishmania major promastigote growth inhibition, primary screen | Leishmania major promastigotes, resazurin fluorescence viability | inhibition, % at 10 µM | hit rate 9% among 200,000; in the data active = inhibition above about 50%;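 also: promastigotes grown with compound for 44 hours at 28 °C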
Autophagy mod: autophagy modulators in MEF cells, primary screen, imaging, high-content, MEF GFP-LC3; MEF GFP-LC3 puncta imaging; test concentration mostly 10 µM; calls only at 10 µM (by protocol); hit rate 0.98% among 190,000; AID 463193, 2010;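 active = percentage of spot-positive cells more than 3 SD above its plate mean, without a fluorescence outlier flag or 80% toxicity; inconclusive = no clear call, values can overlap the other calls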
Hits are given with their value; – = inactive; ? = inconclusive; · = no result shown; + = active, no number. Shown are actives, neighbours in structure and some others; about 9.6% of the full set was active somewhere.

SMILES	HCT116 PTEN-null	HCT116 bCat-KO	Insulin prom inh	Ins promoter up	Lmaj promast	Autophagy mod
CN(Cc1ccc(OC(F)F)cc1)C(=O)c1ccc2nccnc2c1	–	–	–	–	–	–
O=C(O)c1ccc(-c2nc(-c3ccccc3)c(-c3ccccc3)[nH]2)cc1	–	–	–	–	88.7	–
Cc1ccc(C(=O)Nc2ccc(F)cc2)o1	–	–	–	–	50.7	–
CC(=O)Nc1ccccc1Nc1cc(C#N)c(C#N)cc1[N+](=O)[O-]	·	·	–	·	97	–
CC(=O)c1ccc(Oc2ccc(C(C)=O)cc2)cc1	–	–	–	–	–	–
NC(=O)[C@@H]1CCCN1Cc1nc(Cc2cccc(C(F)(F)F)c2)no1	·	·	·	–	–	–
Cc1onc(-c2c(Cl)cccc2Cl)c1C(=O)N1CCN(c2ncccn2)CC1	·	·	–	–	–	–
COc1ccccc1NC(=S)N(CCc1nc2cc(C)c(C)cc2[nH]1)Cc1cccnc1	–	–	–	·	57	–
CCOC(=O)C1CCCN(Cc2ccc(OCC)cc2)C1 (configuration not stated)	–	–	–	–	90	–
CCn1c(SCC(=O)c2cc(C)n(CC3CCCO3)c2C)nc2ccccc21 (configuration not stated)	–	–	·	–	–	–
c1ccc(C[n+]2cccc3c4ccccc4ccc32)cc1	–	–	–	?	97.2	–
Cc1nn(Cc2c(Cl)cccc2Cl)c(C)c1NC(=O)c1cn(-c2ccccc2)nc1-c1ccccc1	0.5	0.6	·	–	83.5	–
COc1cccc(C2CC(c3cccs3)=NN2C(=O)CSc2nc3c(cnn3-c3ccc(F)cc3)c(=O)[nH]2)c1OC (configuration not stated)	–	–	–	–	–	–
COC(=O)c1ccc2c(=O)[nH]c(CSc3nnc(C(F)(F)F)n3C)nc2c1	–	–	–	–	56	–
CC(NC(=O)c1ccncc1)C(c1cccs1)N1CCOCC1 (configuration not stated)	–	–	–	–	–	–
c1ccc(Cn2nnnc2C(c2cccs2)N2CCc3ccccc3C2)cc1 (configuration not stated)	–	–	–	–	51	–
O=C(CC12CC3CC(CC(C3)C1)C2)NCC(=O)N1CCc2ccccc2C1	–	–	–	3.34	–	–
Cc1ccc(OCC(=O)Nc2ccc(N3CCCC3)cc2)cc1C	–	–	–	–	–	–
COc1ccccc1/C=C/CN1CCCC(CCC(=O)NCc2ccccc2F)C1 (configuration not stated)	·	·	·	–	–	–
Brc1ccccc1OCCCCCN1CCCC1	–	–	–	–	98	–
COc1ccc(/C=N/N2CCN(c3ccncc3S(=O)(=O)N3CCCCC3)CC2)cc1	–	–	–	–	–	–
CCCCCCOc1ccc(N2C(=O)CC(SC(=NCC)NCC)C2=O)cc1 (configuration not stated)	·	·	–	–	–	–
O=[N+]([O-])c1cc(C(F)(F)F)ccc1N1CCN(S(=O)(=O)c2ccc3c(c2)CCCC3)CC1	–	–	–	–	67	–
CC1CC(C)(C)CC2(C1)NC(=S)N(c1ccccc1)N2 (configuration not stated)	–	–	–	–	–	–
CSC1=NCCN1C(=O)C(C)(C)Oc1ccc(Cl)cc1	·	·	·	·	–	–
SMILES	HCT116 PTEN-null	HCT116 bCat-KO	Insulin prom inh	Ins promoter up	Lmaj promast	Autophagy mod
CNC(=S)NNc1nc(N2CCOCC2)nc(N2CCOCC2)n1	·	·	–	·	–	–
CC(=O)NC(=S)Nc1ccccc1C(=O)NC1CCCCC1	–	–	–	–	–	–
CSc1ccccc1NC(=O)COc1ccccc1C	·	·	·	–	–	–
CCCNC(=O)Cn1c(-c2ccc(F)cc2)cc(C(=O)OCC)c1C	·	·	–	·	–	+
COC(=O)C1=CN(C)C=C(C(=O)OC)C1c1ccccc1Cl	–	–	–	·	–	–
CCc1ccc(CNCc2ccc(OCC(O)CN(C)Cc3ccccc3)cc2)nc1 (configuration not stated)	·	·	·	–	85	–
c1ccc2c(c1)CCCC2C1=NCCN1 (configuration not stated)	0.8	0.8	–	·	–	–
C=CCN1C(c2cccc(C(F)(F)F)c2)=CS/C1=C(/C#N)c1nnc(N2CCOCC2)n1-c1ccccc1	–	–	–	–	–	–
COCC(C)n1c(SCC(=O)N2CCc3ccccc3C2)nc2ccccc2c1=O (configuration not stated)	–	–	–	–	90.5	–
COc1ccc(NC(=O)C2CCCN2C(=O)Nc2ccccc2)cc1OC (configuration not stated)	–	–	–	–	–	–
COc1ccc2[nH]c(=O)c(CN(C(=O)NC3CCCCC3)C3CCCCC3)cc2c1	–	–	–	·	100	–
Cc1ccc(Nc2nnc(SCn3nnc4ccccc4c3=O)s2)cc1	–	–	–	–	69.2	–
COc1ccc([C@@H]2C[C@@H](c3ccccc3)Oc3cc(OC)c(OC)c(OC)c32)cc1	·	·	·	–	·	·
CCN(CC)CCNC(=O)Cc1c(C(=O)O)n(CC)c2ccccc12	–	–	·	·	–	–
O=C(COC(=O)c1ccccc1NC(=O)c1ccco1)NC1CCS(=O)(=O)C1 (configuration not stated)	·	·	–	·	–	–
CCOc1ccc(OCCCCNCCN)cc1	–	–	–	·	85.7	–
CCOC(=O)c1nnn(CC(=O)Nc2cccc(Cl)c2C)c1C(=O)OCC	–	–	–	–	–	–
CCOC(=O)c1c(NC(=O)C[n+]2ccc(N(C)C)cc2)sc(C)c1C	·	·	–	–	84	–
CCOc1cc(S(=O)(=O)N2CCC(c3nc4ccccc4s3)CC2)c(OCC)cc1S(=O)(=O)N1CCCCC1	–	–	–	–	–	–
c1ccc(CN2CCC(Nc3nc(-c4cccs4)nc4ccccc34)CC2)cc1	·	·	·	–	100	+
COc1cc(NS(=O)(=O)c2ccc(OC)c(C)c2C)c(OC)cc1Cl	–	–	–	–	99.7	–
O=C(NC1CC1)C1CCCN1S(=O)(=O)c1ccc2ccccc2c1 (configuration not stated)	–	–	–	–	–	–
COCCCNCCCCOc1c(Cl)cc(C)cc1Br	–	–	–	–	100	–
O=[N+]([O-])c1ccc(C(=S)N2CCCC2)cc1	·	·	·	–	–	–
O=C(COC(=O)c1ccccc1Cl)NC(=O)NCc1ccccc1	–	–	–	–	82.7	–
SMILES	HCT116 PTEN-null	HCT116 bCat-KO	Insulin prom inh	Ins promoter up	Lmaj promast	Autophagy mod
C[C@@H]1CC[C@@]2(O[C@H](CCO)C[C@H](O)[C@H]2O)O1	·	·	·	–	–	–
CC(=O)N1CCN(c2ccc(OC[C@H]3CO[C@](Cn4ccnc4)(c4ccc(Cl)cc4Cl)O3)cc2)CC1	–	–	–	–	89	–
O=c1oc2ccccc2c(O)c1/C=N/c1ncccn1	·	·	·	–	·	·
Cc1ccc(-n2c(-c3ccc(Cl)cc3)c[n+]3c2CCC3)cc1	·	·	·	–	·	·
CN(C)c1nc(Cl)cc(N2CCOCC2)n1	–	–	–	–	–	–
COCCN(C(=S)Nc1ccc(C)cc1)C(C)c1cccnc1 (configuration not stated)	·	·	·	–	80.5	–
COc1ccc(C(=O)/C=C/c2ccc(N3CCCCC3)c([N+](=O)[O-])c2)cc1	–	–	·	–	–	–
CC(CC(=O)NCc1cccnc1)c1ccccc1 (configuration not stated)	–	–	–	–	–	–
C#CCSc1nc2[nH]ncc2c(=O)[nH]1	–	–	–	–	53	–
Cc1ccc(CN2CCNC(=O)C2CC(=O)N(C)C2CCCCC2)o1 (configuration not stated)	·	·	·	·	–	–
